Source: PubChem BioAssay
This is a sample that favours compounds with a hit; in the whole collection about 15% have one here.
HCV inh: qHTS Assay for Inhibitors of Hepatitis C Virus (HCV). Huh7.5.1 HCVcc-Cre infection, luciferase reporter, 44 h. Potency, µM (highest dose often 41.8 µM), without a hit: top-dose activity change, negative = inhibition, usual class: inhibitors. 340,000 compounds, 3.4% hits. AID 651820, 2012; also: potency is read from the fitted curve at half-maximal effect; % is scaled to controls: 0 for no effect and ±100 for the full control effect
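Cells (1,000/well) were plated 4 h before compound, then infected with HCVcc-Cre virus (~0.5 moi). After 44 h further culture, infection was read as luciferase luminescence following a 15 min substrate incubation at room temperature.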
Pf growth 96h: Primary qHTS for delayed death inhibitors of the malarial parasite plastid, 96 hour incubation | P. falciparum luciferase reporter growth, 96 h | 320,000 compounds, 6.9% hits | Potency, µM (highest dose often 28.7 µM), for the others: at the top dose activity change, negative = inhibition, hits mostly inhibitors; also: potency is read from the fitted curve at half-maximal effect; % is scaled to controls: 0 for no effect and ±100 for the full control effect
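Parasite growth measured via integrated firefly luciferase reporter in P. falciparum. Infected erythrocytes at 2% hematocrit, 0.05% parasitemia final were treated 96 hours at 37 C under 5% CO2, and luminescence was read.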
SARS PLpro yeast: qHTS of Yeast-based Assay for SARS-CoV PLP; S. cerevisiae expressing SARS-CoV PLpro, growth rescue; Potency, µM (top dose mostly 32.9 µM), inactives show top-dose activity, positive = growth rescue, most hits filed as activators; 330,000 compounds, 0.19% hits; AID 485353, 2010; calls by dose curve; also: potency is read from the fitted curve at half-maximal effect; 0% is about no effect; nearly all actives have a fitted effect of over 55% in size
Pf growth 48h: Primary qHTS for delayed death inhibitors of the malarial parasite plastid, 48 hour incubation. P. falciparum luciferase growth in erythrocytes, 48 h. Potency, µM (top dose mostly 28.7 µM), for inactives: at the top dose activity change, negative = inhibition, hits mostly inhibitors. 310,000 compounds, 5.9% hits; also: potency is read from the fitted curve at half-maximal effect; % is scaled to controls: 0 for no effect and ±100 for the full control effect
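Luminescence readout; reporter = integrated firefly luciferase in P. falciparum. RBC culture at 2% hematocrit, 0.1% parasitemia final, 37 C/5% CO2; decreased signal taken as growth inhibition.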
Sm TGR block: qHTS Assay for the Inhibitors of Schistosoma Mansoni Peroxiredoxins | Schistosoma mansoni thioredoxin glutathione reductase (TGR), Q962Y6 | purified TGR, DTNB reduction, TNB absorbance 405 nm | Potency, µM (series often up to 114 µM), without a hit: at the top dose activity change, negative = inhibition, actives largely listed as inhibitors | 360,000 compounds, 3% hits; also: potency is read from the fitted curve at half-maximal effect; % is scaled to controls: 0 for no effect and ±100 for the full control effect; nearly all actives have a fitted effect of over 60% in size
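Kinetic colorimetric format: TGR-catalysed, NADPH-driven DTNB reduction monitored via TNB absorbance. Enzyme dispensed at 20 nM; compound exposure 15 min at room temperature before reaction start.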
HCMV antiviral: qHTS Assay for inhibitors of the human cytomegalovirus (HCMV); HFF cells, HCMV-luciferase reporter, 72 h; hits give low values; activity change, negative = inhibition, % at 57.5 µM; 410,000 compounds, 4.5% hits; AID 1259415, 2018; in the data active = activity change below about -60%; inconclusive = no clear call, values can overlap the other calls; inactive = above about -39%; also: % is scaled to controls: 0 for no effect and ±100 for the full control effect
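After 16 h attachment at 37C, HFF cells received test compound and HCMV-luciferase (1 PFU/cell); reporter luminescence read 72 h later, data normalized against buffer-only and known inhibitor Salinomycin.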
* = called active by the depositor; [ ] = dose if it differs, or a comment. Unless noted, calls follow the shape of the dose curve; as a rule, active = well fitted curve in the direction sought with a large enough effect; inconclusive = small, poorly fitted or top-dose-only effect, or another doubt; inactive = no such curve, though single readings can be large; an effect the other way counts as inactive or inconclusive.

What do the screens show for `CCn1cc(C(=O)NC(=S)Nc2ccccc2[N+](=O)[O-])cn1`?
HCV inh: -18%; Pf growth 96h: 32%; Pf growth 48h: -6%; Sm TGR block: -4%; HCMV antiviral: 1

How did O=C(NCCc1ccc(Cl)cc1)c1cnccn1 do in these assays?
HCV inh: 9%; Pf growth 96h: 9%; SARS PLpro yeast: 4%; Pf growth 48h: 66%; Sm TGR block: -1%; HCMV antiviral: -28

What do the screens show for `COc1ccc(OC)c(NC(=O)CSc2ccnc(=O)[nH]2)c1`?
Sm TGR block: -1%; HCMV antiviral: 2

How did COc1ccccc1C(=O)NC(C)c1ccc(-n2ccnc2)cc1 (centres undefined) do in these assays?
HCV inh: -11%; Pf growth 96h: inconclusive; SARS PLpro yeast: 4%; Pf growth 48h: inconclusive; Sm TGR block: 2%; HCMV antiviral: 1

How did O=C(Nc1ccc(Cl)c(S(=O)(=O)N2CCOCC2)c1)C1CCC1 do in these assays?
HCV inh: -10%; Pf growth 96h: inconclusive; SARS PLpro yeast: -3%; Pf growth 48h: inconclusive; Sm TGR block: -7%; HCMV antiviral: 7

How did COc1ccc(NC(=O)CSc2nnc(-c3ccccc3)n2Cc2ccco2)c(OC)c1 do in these assays?
HCV inh: inconclusive; Pf growth 96h: inconclusive; SARS PLpro yeast: 1%; Sm TGR block: -21%[11.4 µM]; HCMV antiviral: 52

What do the screens show for `COc1cc(OC)c(OC)cc1CN1CCc2nc(N3CCN(C)CC3)ncc2C1`?
Sm TGR block: 40µM*; HCMV antiviral: 1

Results for Cc1ccc2oc(=O)c(/C=C(\O)c3ccco3)nc2c1 ?
HCV inh: -3%; Pf growth 96h: inconclusive; SARS PLpro yeast: -1%; Pf growth 48h: inconclusive; Sm TGR block: inconclusive; HCMV antiviral: -16

Results for O=C(COc1ccc(Br)cc1)NCCO ?
HCV inh: -4%; Pf growth 96h: inconclusive; SARS PLpro yeast: -2%; Pf growth 48h: 35%; Sm TGR block: -1%; HCMV antiviral: -14

What do the screens show for `O=C(Nc1cccc(NC(=O)c2ccccc2Cl)c1)c1ccc([N+](=O)[O-])o1`?
HCV inh: 10µM*; Pf growth 96h: 5%; SARS PLpro yeast: -12%; Pf growth 48h: inconclusive; Sm TGR block: inconclusive; HCMV antiviral: -98*

What do the screens show for `CC(=O)N1CCOc2ccc(S(=O)(=O)N3CCC(C(=O)Nc4cc(C)ccc4C)CC3)cc21`?
HCV inh: -12%; Pf growth 96h: 41%; SARS PLpro yeast: 0%; Pf growth 48h: inconclusive; Sm TGR block: -2%; HCMV antiviral: -64*

How did Cc1cccc(CSc2nnc(CCCCCN)o2)c1 do in these assays?
Sm TGR block: -12%; HCMV antiviral: -76*

Results for COc1ccccc1CN(Cc1cc2cc3c(cc2[nH]c1=O)OCCO3)Cc1nnnn1Cc1ccco1 ?
HCV inh: 3%; Pf growth 96h: 1µM*; SARS PLpro yeast: -4%; Pf growth 48h: inconclusive; Sm TGR block: inconclusive; HCMV antiviral: 60

How did Cc1c(C(=O)N2CCC3(CC2)OCCO3)sc2ncnc(N3CCN(c4ccccn4)CC3)c12 do in these assays?
HCV inh: inconclusive; Pf growth 96h: 12µM*; SARS PLpro yeast: -2%; Pf growth 48h: inconclusive; Sm TGR block: 4%; HCMV antiviral: -35

Results for Cc1oc(-c2nc3ccccc3n2C)cc1C(=O)c1ccccc1 ?
HCV inh: -4%; Pf growth 96h: -14%; SARS PLpro yeast: -69%; Pf growth 48h: 73%; Sm TGR block: 25µM*; HCMV antiviral: 16
